Inconclusive results are not listed. Calls of active or inactive are those of the source. The call rests on the fitted dose curve; in most records, active means well fitted inhibition curve with a large enough effect; inconclusive means small, poorly fitted or top-dose-only effect, or effect the other way; inactive means flat fitted curve, though single readings scatter.
Test: Secondary Assay for General miRNAs Modulators and/or Inhibitors/Activators of miR-21: miR-30 Firefly Luciferase Assay
Settings: HeLa miR-30 FLuc reporter, luminescence, 48 h; series mostly up to 38.3 µM
Text: MLSCN Grant: 1 R21 NS059478-01 Assay Provider: Qihong Huang, The Wistar Institute NCGC Assay Overview: MicroRNAs (miRNAs) are endogenously encoded small (~20-25 nucleotides), nonprotein-coding RNAs that are involved in post-transcriptional repression of target messenger RNAs (mRNAs) (Le and Hannon, 2004). Estimated to be involved in the regulation of 30% of all protein-coding mRNAs (Filipowicz et al., 2008), miRNAs play a significant role in many biological processes including cellular differentiation and tissue development (Ghildiyal and Zamore, 2009). […] Compounds active in the miR-21 FLuc assay were clustered using Leadscope and active chemical series were prioritized based on chemical properties, potential for medicinal chemistry optimization, and SAR. Within each chemical series, representative compounds were re-acquired to test for activity in a secondary assay based on the quality of their CRC, efficacy, and potency. The secondary assay to determine if compounds active in the miR-21 FLuc assay were potentially specific for miR-21 and were not general modulators of the miRNA pathway was another cell-based FLuc reporter gene assay, this time targeting miR-30. Compounds found active in both the miR-21 FLuc and miR-30 FLuc assays are not considered miR-21 specific compounds, and may be general miRNA modulators.
NCGC Assay Protocol Summary: Reagents: HeLa cells stably expressing firefly luciferase (FLuc) under the control of a CMV promoter (upstream) and a miR-30 binding sequence directly downstream of the gene. These cells also stably express miR-30. Control compounds used were compound C3 (provided by collaborator), N6-phenyladenosine (MP Biomedicals, 0215379625), and DMSO. Assay Summary: 6uL of HeLa miR-30-FLuc cells in assay buffer (DMEM, Invitrogen #21063-029; 10% FBS, HyClone #SH30071.03) were dispensed at 1000cells/well (1.7 x 10^5 cells/mL) into Greiner solid-white TC-treated 1536-well plates using a Multidrop Combi (Thermo Fisher Scientific). Plates were incubated for one hour at 37 degree Celsius, 95% humidity, 5% CO2. These assay plates were then treated with 23nL of compound or DMSO using a Kalypsys pin tool, which allows for delivery of a 24-point titration of each compound to the assay plate, with a final compound concentration ranging from approximately 40uM to 5pM. Assay plates were then incubated for 48 hours. After incubation, plates were allowed to come to RT for one hour prior to delivery of 3uL of 3X luciferase detection reagent. After a 15 minute incubation to allow for cell lysis, luciferase activity was measured using a ViewLux CCD imager (PerkinElmer), with an average exposure time of 2-12 seconds. Keywords: NIH Roadmap, MLPCN, MLSMR, qHTS, miR-21, miR-30, microRNA, firefly luciferase, FLuc.
For CN(C)c1ccc(CNc2nc(-c3ccco3)nn2S(C)(=O)=O)cc1, the Potency was 2.83 µM (active).
